# The panel holds about 83,000 compounds, 20% with a hit somewhere; the sample as a whole holds those more often.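 96-well plates, one dose, 48 hours. Percent growth reported; active if below 10.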 Active and inactive are the calls of the source.
# System: HL-60(TB) leukemia
# Experiment: NCI-60 one-dose screen, 48 h (100 = growth as untreated, 0 = no growth, -100 = all killed)
# Settings: 10 µM unless noted
row,Compound,growth
1,COc1ccccc1C(=O)CSc1nc(Nc2ccc(S(N)(=O)=O)cc2)c2ccccc2n1,94.5% (inactive)
2,CC(=O)Nc1ccc(NC(=O)Nc2cccc(-c3nc(-c4ccc(NC(=O)c5cccnc5)cc4Cl)no3)c2)cc1C(F)(F)F,-39.1% (active)
3,CCN1C/C(=N\S(=O)(=O)c2ccccc2)N(CC)C1=S,100% (inactive)
4,CC(Nc1ncnc2ccc(-c3cnc4cnccn34)cc12)c1ccccc1 (stereo not given),52.4% (inactive)
5,CCNC(=O)Oc1ccc(/C(=C(/C)c2ccccc2)c2ccc(OCCN3CCCC3)cc2)cc1,50.7% (inactive)
6,CC1(C)[C@@H](O)CC[C@]2(C)[C@H]3CC[C@@H]4[C@H]5[C@H](C(=O)/C=C\c6ccncc6)CC[C@]5(O)CC[C@@]4(C)[C@]3(C)CC[C@@H]12,26.4% (inactive)
7,O=S(=O)(Oc1ccc(-c2cn3ccoc3n2)cc1)c1cccc(C(F)(F)F)c1,105% (inactive)
8,CCC(CC)N1C(=O)/C(=c2\sc3n(c2=O)C2C(NN=3)N(CC)C(=O)N2CC)c2ccccc21 (stereo not given),-17.8% (active)
9,O=C(O)c1ccc(-n2cc(CNc3cc(F)c(F)c(F)c3)c(-c3ccc(F)cc3)n2)cc1,103% (inactive)
10,COc1cc(/C=C/C(=O)c2ccc(NC(=O)COc3cccc4cccnc34)cc2)cc(OC)c1OC,34.7% (inactive)
11,CCCCN1C(=O)/C(=c2\sc3n(c2=O)C2C(NN=3)N(CC)C(=O)N2CC)c2cc(C)ccc21 (stereo not given),93.2% (inactive)
12,c1ccc(-c2c(-c3ccccc3)[n+](Cc3ccc4ccccc4c3)c(-c3ccccc3)n2Cc2ccc3ccccc3c2)cc1,-59.9% (active)
13,NC1CC2(CCN(c3cnc(C(=O)Nc4cc(F)cc5cccnc45)cn3)CC2)C1,50.6% (inactive)
14,N#Cc1cccc(NC(=O)c2cc(-c3ccc(F)cc3F)ccc2O)c1,-29.2% (active)
15,COc1cc(C2=NN(C(C)=O)C(c3ccc(N4CCOCC4)cc3)C2)cc(OC)c1OC (stereo not given),105% (inactive)
16,O=C(/C=C/c1cccc(F)c1)c1cccc(OCCCCOc2cccc(C(=O)/C=C/c3cccc(F)c3)c2)c1,101% (inactive)
17,COc1ccccc1-n1cc(C#N)c(N)c1C(=O)c1ccc(Cl)cc1,36.5% (inactive)
18,COc1ccc(/C=C/C(=O)c2cccc(NC(=O)CSc3nc4ccccc4c(=O)n3-c3ccccc3)c2)cc1OC,98.9% (inactive)
19,c1ccc(-c2cn3c(-c4c[nH]c5ccccc45)csc3n2)cc1,56% (inactive)
20,COc1cc2nc(-c3ccc(C(F)(F)F)cc3)cc(OCCCNCC3CCCO3)c2cc1OC (stereo not given),11.9% (inactive)

row,Compound,growth
1,O=C(CSc1nnc(-c2ccc3nc(-c4ccccc4)[nH]c3c2)o1)Nc1ccc(C(=O)/C=C/c2ccccc2)cc1,109% (inactive)
2,COc1cc(/C=C2\C(=O)Nc3cc(Cl)ccc32)ccc1OCc1ccc(F)cc1,120% (inactive)
3,NC(N)=Nc1ccc(Oc2cccc(NC(N)=Nc3ccc(I)cc3F)c2)cc1,67.4% (inactive)
4,CN1CCN(c2nc(-c3cnc4ccccc4n3)cc3ccccc23)CC1,-36.2% (active)
5,C=CCOc1cccc(/C=C2\SC(=S)N(C3CC(=O)N(c4ccc(Br)cc4)C3=O)C2=O)c1 (stereo not given),108% (inactive)
6,O=C1[C@@H]2Cc3c([nH]c4ccccc34)[C@H](c3ccc(Cl)cc3)N2C(=O)CN1C1CCN(Cc2ccccc2)CC1,17.6% (inactive)
7,Cn1ccnc1C(=O)/C=C/c1ccc(CNC(=O)c2ccc(S(F)(F)(F)(F)F)cc2)cc1,-4.98% (active)
8,CCOC(=O)c1c(Nc2ccccc2)nn2c(-c3ccc(Cl)cc3)ccnc12,86.7% (inactive)
9,COc1cc(-c2nn(C(C)(C)C)cc2-c2ccnc(NCCCNS(=O)(=O)c3ccccc3)n2)ccc1Cl,103% (inactive)
10,CCN1CCN(Cc2ccc(C(=O)Nc3ccc(C)c(Oc4ccc(-c5[nH]nc6ncnc(N)c56)cc4)c3)cc2C(F)(F)F)CC1,139% (inactive)
11,C#CCOc1ccc(/C=N/Nc2nc(-c3cc4cc(Br)cc(Br)c4oc3=O)cs2)cc1,85.9% (inactive)
12,O=C1[C@@H]2Cc3c([nH]c4ccccc34)[C@@H](c3ccc(Cl)cc3)N2C(=O)CN1C1CCN(Cc2c(F)cccc2F)CC1,0.352% (active)
13,Clc1nc2ccccc2nc1-c1nnc(C2CCCCC2)o1,66.6% (inactive)
14,C/C(=N\NC(=O)CSc1nc2sc3c(c2c(=O)n1-c1ccccc1)CCC(C)C3)c1ccc(Cl)cc1 (stereo not given),3.75% (active)
15,COc1ccc(/C=N/NC(=O)c2cn(C3CC3)c3c(OC)c(N4CC5CCCNC5C4)c(F)cc3c2=O)cc1 (stereo not given),80.6% (inactive)
16,C=C(C)[C@@H]1CC[C@]2(C(=O)N3CCN(C)CC3)CC[C@]3(C)[C@H](CC[C@@H]4[C@@]5(C)CC[C@H](OP(=O)(OCC)OCC)C(C)(C)[C@@H]5CC[C@]43C)[C@@H]12,42.2% (inactive)
17,Nc1cc(F)ccc1NC(=O)c1ccc(NC(=O)C/C=C/c2cccnc2)cn1,11.3% (inactive)
18,O=C(NCCCNc1cc(-c2cn(-c3ccccc3)nc2-c2cccc(O)c2)ccn1)Nc1ccc(F)cc1,1.09% (active)
19,CC(=O)NC(C)(C)C(=O)N[C@@H](C)C(=O)NC(C)(C)C(=O)N[C@@H](C)C(=O)NC(C)(C)C(=O)N[C@@H](C)C(=O)N[C@@H](CCC(N)=O)C(=O)NC(C)(C)C(=O)N[C@H](C(=O)NC(C)(C)C(=O)NCC(=O)N[C@@H](CC(C)C)C(=O)NC(C)(C)C(=O)N1CCC[C@H]1C(=O)N[C@H](C(=O)NC(C)(C)C(=O)NC(C)(C)C(=O)N[C@@H](CCC(N)=O)C(=O)N[C@@H](CCC(N)=O)C(=O)N[C@H](CO)CC1CCCCC1)C(C)C)C(C)C,10.3% [5 µM] (inactive)
20,COc1cc(-c2nn(C(C)(C)C)cc2-c2ccnc(NCCCNS(=O)(=O)c3cccc(F)c3)n2)ccc1Cl,81.9% (inactive)
